# Laboratory results: PubChem BioAssay AID588726 (The Scripps Research Institute Molecular Screening Center, 2011)
# The whole screen tested about 360,000 compounds, of which about 8,200 (2.3%) were called active. The entries come from a sample that favours actives as a whole. Values without a mark were called inactive. No stated cut-off is given here; in the data, active means inhibition above about 27%; inactive means the rest.
# Target: Fructose-bisphosphate aldolase (Mycobacterium tuberculosis (strain ATCC 25618 / H37Rv)) (UniProt P9WQA3)
# Sequence (P9WQA3 whole entry, looked up): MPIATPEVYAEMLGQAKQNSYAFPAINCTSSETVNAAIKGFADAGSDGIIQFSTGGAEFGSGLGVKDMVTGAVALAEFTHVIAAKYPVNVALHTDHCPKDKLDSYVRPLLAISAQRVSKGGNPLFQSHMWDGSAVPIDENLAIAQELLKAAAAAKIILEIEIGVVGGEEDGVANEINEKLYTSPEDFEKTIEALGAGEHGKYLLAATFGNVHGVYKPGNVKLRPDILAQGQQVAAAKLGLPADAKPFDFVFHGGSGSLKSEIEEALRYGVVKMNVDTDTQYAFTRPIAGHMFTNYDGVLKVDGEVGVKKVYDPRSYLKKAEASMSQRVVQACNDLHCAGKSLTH
# Experiment: M. tuberculosis aldolase activity blockers – biochemical, fluorescence, strain H37Rv, primary screen (AID 588726);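 further: 0% = vehicle and 100% = reference inhibitor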
# Conditions: purified M. tuberculosis FBA, fluorescence read-out, at 1 µM, hits give high values
row,Structure (SMILES),inhibition
1,Cc1cc(C)cc(NC(=O)Cn2cnc3c(nnn3Cc3ccc(F)cc3)c2=O)c1,1.33%
2,CCC(=O)c1ccc(OC(=O)/C=C/c2cc(OC)c(OC)c(OC)c2)cc1,4.81%
3,COc1cc(CN2CCCN(C)CC2)c([N+](=O)[O-])cc1OC,2.5%
4,O=C1c2ccccc2NC(c2ccccc2O)N1NS(=O)(=O)c1ccccc1 (configuration not stated),7.05%
5,C[C@@H]1CN([C@@H](C)CO)C(=O)c2c(c3ccccc3n2C)-c2ccccc2CO[C@H]1CN(C)C(=O)C1CC1,2.36%
6,Cc1ccc(C2=Nc3c(ccc4ccccc34)C(c3ccncc3)=NN2)cc1,1.27%
7,COc1ccc(NC(=O)C2Cc3c(-c4ccc5c(c4)OCO5)ccnc3O2)cn1 (configuration not stated),64.8% (active)
8,CO[C@H]1[C@@H]2C=CO[C@@H](O[C@H]3O[C@@H](CO)[C@H](O)[C@@H](O)[C@@H]3O)[C@@H]2[C@@]2(CO)O[C@@H]12,2.4%
9,COc1ccccc1CNC(=O)Cn1c(=O)oc2cc(Cl)ccc21,-1.01%
10,Oc1ccc(Br)cc1C=Nc1ccc2[nH]ncc2c1,39.7% (active)
11,CCCN(C(=O)CSc1nnnn1C)c1c(N)n(Cc2ccccc2)c(=O)[nH]c1=O,9.36%
12,CCN1C(=O)N[C@@H](c2ccccc2)[C@H](C(C)=O)[C@H]1C,1.5%
13,Cc1cccc(C(=O)N2CCC(c3nc4ccccc4s3)CC2)c1,-2.02%
14,CC(=O)NC(NC(=S)Nc1c(C)n(C)n(-c2ccccc2)c1=O)C(Cl)(Cl)Cl (configuration not stated),4.91%
15,CCOc1ccc(S(=O)(=O)N2CCCC(C(=O)N3CCC(C(N)=O)CC3)C2)cc1Cl (configuration not stated),2.08%
16,COC(=O)c1cc(N2CCNCC2)nc2ccccc12,12.9%
17,COc1cc(/C=C/C(=O)O)cc(S(=O)(=O)Nc2ccccc2SC)c1OC,-0.58%
18,O=C(O)C(=Cc1ccccc1[N+](=O)[O-])c1ccccc1,3.82%
19,O=C(O/N=C(/c1ccccc1)c1ccncc1)c1ccccc1[N+](=O)[O-],2.83%
20,COc1ccc(S(=O)(=O)Nc2ccc3oc(C)c(C(C)=O)c3c2)cc1,0.55%
21,CC(=O)c1cc2c(cc1NC(=O)CN1CCCCCC1)OCO2,0.04%
22,O=C(N/C(=C\c1ccc([N+](=O)[O-])cc1)C(=O)N1CCOCC1)c1cccc(Br)c1,-1.01%
23,N#CCSc1nn(-c2ccc(F)cc2)c(=S)s1,2.99%
24,CN(CCOc1ccccc1)Cc1nc2cc(Cl)ccc2c(=O)[nH]1,7.42%
25,COc1ccc(CCNS(=O)(=O)c2ccc(F)cc2)cc1OC,0.71%

row,Structure (SMILES),inhibition
1,O=[N+]([O-])c1ccc2oc(-c3cccc(O)c3)nc2c1,0.6%
2,Cc1nc2ccccc2n1CC(O)c1ccccc1 (configuration not stated),-0.66%
3,CCCCN(CCCC)CCC(O)c1cc2c(Cl)cc(Cl)cc2c2cc(C(F)(F)F)ccc12 (configuration not stated),-0.59%
4,O=C(CN1C(=O)c2cccc3cccc(c23)C1=O)N1CCCCC1,31.8% (active)
5,CC1(C)C(=O)CCC2(C)C1=CCC1C2C(=O)CC2(C)C1CCC2(O)C(=O)CO (configuration not stated),1.52%
6,CCCc1cc(=O)n2[nH]c(SCc3ccccc3)nc2n1,-0.14%
7,CCOC(=O)/C=C/C(=O)OCC(=O)NC(c1ccccc1)c1ccccc1,1.96%
8,O=C(NCCCN1CCOCC1)c1ccccc1NS(=O)(=O)c1ccc(Br)cc1,0.43%
9,O=C(CC1SC(N2CCCC2)=NC1=O)Nc1ccc(C(=O)NCCc2ccc(F)cc2)cc1 (configuration not stated),-0.1%
10,COCCNS(=O)(=O)c1cc(Br)ccc1OC,0.54%
11,Fc1ccc(/C=N/n2c(COc3ccccc3)n[nH]c2=S)cc1,2.47%
12,Cc1cccc(-n2cc(CN3CCN(C(=O)c4ncn[nH]4)CC3)c(-c3cccc(F)c3)n2)c1,-3.35%
13,Cc1nonc1OCCn1nnnc1N,-0.1%
14,Cn1c(CCNS(=O)(=O)c2ccc(F)cc2)nnc1SCc1cccnc1,-0.16%
15,COc1ccc(-c2cc(C(=O)N(C)Cc3ccccc3)c3ccccc3n2)cc1,69.9% (active)
16,CCNC(=O)CN(c1ccc(C)cc1)S(=O)(=O)c1ccc(SC)cc1,-1.29%
17,COc1cc(NC(=O)c2ccccc2NS(=O)(=O)c2ccc(Cl)s2)cc(OC)c1,2.51%
18,Cc1cc(C)cc(OCC(=O)NNC(=O)c2cc3ccccc3oc2=O)c1,1.86%
19,CCOCCCNC(=O)c1cc2c(=O)n3ccccc3nc2s1,184% (active)
20,CCN(c1cccc(C)c1)S(=O)(=O)c1ccc(-c2coc(C)n2)cc1,3.59%
21,Cc1cccc(CCNC(=O)Cn2ncc3c([nH]c4ccc(C)cc43)c2=O)c1,1.24%
22,Cc1c(NC(=O)c2cc(-c3ccc(Cl)s3)nc3ccccc23)c(=O)n(-c2ccccc2)n1C,13%
23,CCC1CCCCN1CCNC(=O)c1[nH]c(C)c(C(C)=O)c1C (configuration not stated),-2.24%
24,COc1c(O)cccc1-c1nnn(CCC(=O)OCC(=O)c2ccccc2)n1,0.78%
25,C/C(=N/NC(=O)CN1CCN(S(=O)(=O)c2ccc(Br)cc2)CC1)c1ccncc1,-1.72%

row,Structure (SMILES),inhibition
1,CC(=O)Nc1cccc(-c2ccnc3c2CC(C)(C(=O)NCc2ccccc2)O3)c1 (configuration not stated),1.41%
2,COc1cc2c(cc1OC)C1C(=O)c3cc(OS(C)(=O)=O)c(OC)cc3C1N(C)C2=O (configuration not stated),3.73%
3,Nc1c(N(CCO)C(=O)C2CCCCC2)c(=O)[nH]c(=O)n1Cc1ccccc1,5.19%
4,CCC(O)C1CCN(Cc2cn(-c3ccc(OC)cc3)nc2-c2cccc(F)c2)CC1 (configuration not stated),23.7%
5,CC(C)(C)c1ccc(C(=O)NCCn2c(N)c(C#N)c3nc4ccccc4nc32)cc1,144% (active)
6,CCCc1nc2sc3c(c2c(=O)n1NC(=O)CCCl)CCCC3,-0.17%
7,Cc1ccc(OCC(=O)c2cc(C)n(Cc3ccco3)c2C)c([N+](=O)[O-])n1,-5.32%
8,COc1ccc(CC(NC(C)=O)C(=O)N2CCN(C(=O)Nc3cccc(Cl)c3)CC2)cc1OC (configuration not stated),1.24%
9,C/C(N)=C(/C#N)C(=O)COC(=O)c1cc(-c2ccc(C)cc2)nc2ccccc12,0.39%
10,O=C(Nc1cccc2ccccc12)N1CCN(Cc2ccc3c(c2)OCO3)CC1,41.2% (active)
11,COc1cc(Cl)c(C)cc1NC(=O)COC(=O)c1cc(SC)ccc1Cl,7.33%
12,COc1ccc(N(CC(=O)NC2CCCCC2)C(=O)CNC(=O)c2ccco2)c(OC)c1,3.44%
13,O=C(COc1ccccc1Cl)N1N=C(c2cccs2)CC1c1ccco1 (configuration not stated),7.49%
14,CC(C)(C)c1cc2cccnc2n1Cc1cccc(F)c1,3.01%
15,CCC(C)(C)NC(=O)C(c1cccc(OC)c1OC)N(CC(C)C)C(=O)CCC(=O)Nc1cc(C)on1 (configuration not stated),-1.74%
16,COC(=O)COc1ccc2c(=O)c(Oc3ccccc3Br)coc2c1,-0.49%
17,COc1ccc2oc(=O)c(C(=O)N3CCCC3)cc2c1,27.7% (active)
18,Cc1cc(Nc2cc(N3CCN(C)CC3)nc(Sc3ccc(NC(=O)C4CC4)cc3)n2)n[nH]1,0.5%
19,CN(C)CCNC(=O)c1ccc(Cl)c2cc3ccccc3nc12,9.35%
20,CCN(CC(=O)Nc1c(F)cccc1F)C(=O)c1cnc(C)cn1,2.56%
21,O=C(NCCCn1ccnc1)C1CCCN(S(=O)(=O)c2cc(Cl)ccc2Cl)C1 (configuration not stated),-0.78%
22,O=C(O)c1cccc(S(=O)(=O)N2CC=C(c3ccccc3)CC2)c1,0.87%
23,Cc1cc(C(=O)OCC(=O)NCc2ccco2)c(C)n1-c1ccccc1,-0.83%
24,COc1ccc2nc(-c3ccccn3)ccc2c1,77.3% (active)
25,CC1(C)O[C@@H]2[C@H](O1)[C@@H](CO)O[C@H]2n1c(N2CCCCC2)nc2c(N)ncnc21,0.56%

row,Structure (SMILES),inhibition
1,NC(=O)CCN1CCN(S(=O)(=O)/C=C/c2ccccc2)CC1,1.59%
2,Cc1cc(NC(=O)CN2C(=O)NC(CCc3ccccc3)C2=O)no1 (configuration not stated),0.86%
3,CCOC(=O)c1cc(C(C)C)sc1NC(=O)COC(=O)c1nccnc1N,55.2% (active)
4,Cc1c(C)n2c(SCC(=O)N3CCCC3)nnc2[nH]c1=O,-0.46%
5,OCC[C@H]1C[C@H](O)[C@@H](O)[C@]2(CCc3ccccc3O2)O1,-1.81%
6,CN(C)C(=O)CCC(=O)N1CCCCC1C(=O)Nc1ccc(Oc2ccccc2F)cc1 (configuration not stated),-1.93%
7,CCc1nc2ccccc2c(C(=O)OC2CCCCC2=O)c1C (configuration not stated),0.09%
8,O=C(Nc1cccc(F)c1)c1coc(=O)c(Br)c1,171% (active)
9,CN(C(=O)c1cccc(NC(=O)Cc2ccc(NC(=O)C3CCCN(C(=O)C4CC4)C3)cc2)c1)C1CC1 (configuration not stated),0.61%
10,C=CCn1c(C(C)NC(=O)CC)nc2ccccc21 (configuration not stated),3.68%
11,COc1ccc(-c2ccc(CCC(=O)O)n2-c2ccc(O)cc2)cc1,-1.15%
12,CCCCc1nc(NCc2ccccc2)c(C#N)c2c1CCCC2,0.15%
13,Cc1c(C)c2ccc(OCC(=O)N3CCC(C(=O)O)CC3)c(C)c2oc1=O,119% (active)
14,Cc1ccc(S(=O)Cc2ccc(C(=O)N3CCN(C4CCCCC4)CC3)o2)cc1 (configuration not stated),1.16%
15,Cc1cc(C(=O)OC(C)C(=O)Nc2cccc(S(=O)(=O)N3CCOCC3)c2)c(C)o1 (configuration not stated),-3.62%
16,O=C(NCC(c1cccs1)N1CCOCC1)c1cc(-c2ccccn2)nc2ccccc12 (configuration not stated),5.77%
17,COc1ccc(C2C3=C(CCCC3=O)N(CC(=O)O)C3=C2C(=O)CCC3)cc1,47.7% (active)
18,COc1ccc(-c2nc3cnccn3c2NC2CCCCC2)cc1-c1cccc(Cl)c1,24.3%
19,COc1cc2c(cc1OC)CC1(CCCCC1)N=C2,45% (active)
20,CCOc1ccc(-c2nnc(-c3ccco3)o2)cc1,54% (active)
21,CN(C)CCCN(Cc1cc2cc3c(cc2[nH]c1=O)OCCO3)C(=O)NC1CCCCC1,26.5%
22,Cc1ccc(NS(=O)(=O)c2c(C)[nH]c(C)c2C(=O)N2CCCCC2)c(C)c1,1.03%
